Bioassay records as filed in PubChem.
A selection: hits, their analogues and other compounds. The true share with any hit is near 4.8%.
ssDAF12 agonist: activates DAF-12 receptor from parasite S. stercoralis; 370,000 tested, 1% active; activation, % at 6.8 µM; HEK293 ssDAF-12/GRIP1 lit1-tk-luc reporter, luminescence; % of 3 µM dafachronic acid response; AID 652126;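 active = activation above the mean over all tested compounds plus 3 SD, cut at about 0.9% in these data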
DAX1 inh-1: DAX1 (NR0B1) inhibition, primary screen. HEK293T StAR-luciferase reporter, SF-1/DAX-1 repression relief. inhibition, % at 6.8 µM. 370,000 tested, 1.1% active;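 active = inhibition above the mean over all tested compounds plus 3 SD, cut at about 3.6% in these data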;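 also: higher inhibition means more luminescence from relief of DAX-1 repression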
NR1D1 modulator: modulators of human Rev-erb alpha DNA binding | Rev-erbα–FITC-DNA binding, fluorescence polarization, 90 min | AID 1259318 | activity, % at 10 µM | P20393 | 370,000 tested, 0.79% active;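 active = activity above about 14%, limit read from the data; passing the limit was not always enough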
DAX1 inh-2: NR0B1 (DAX1) inhibition. P51843. HEK293 Gal4-DAX1 luciferase reporter, luminescence. inhibition, % at 6.75 µM. 340,000 tested, 0.99% active. AID 504766;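 active = inhibition above the mean over all tested compounds plus 3 SD, cut at about 4.2% in these data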;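 also: inhibition shows as a rise in luminescence from relieved DAX1 repression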
Target sequence (P51843 207-470 limits assumed): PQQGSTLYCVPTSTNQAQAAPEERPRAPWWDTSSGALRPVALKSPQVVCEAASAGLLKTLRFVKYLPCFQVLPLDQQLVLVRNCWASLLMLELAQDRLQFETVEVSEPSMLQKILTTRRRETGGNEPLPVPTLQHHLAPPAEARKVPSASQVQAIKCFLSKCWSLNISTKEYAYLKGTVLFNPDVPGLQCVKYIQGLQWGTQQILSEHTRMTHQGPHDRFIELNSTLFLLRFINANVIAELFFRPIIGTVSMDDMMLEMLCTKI
hcDAF-12 act: H. contortus DAF-12 activation, primary screen | activation, % at 6.8 µM | 370,000 tested, 1.4% active | HEK293 hcDAF-12 lit1-tk-luc reporter, luminescence; 0% DMSO, 100% Δ7-dafachronic acid;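 active = activation above the mean of all tested compounds plus 3 SD, cut at about 5.5% in these data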
hgDAF12 agonist: activates the H. glycines DAF-12 receptor ligand-binding domain; HEK293 GAL4-hgDAF12 UAS-luciferase reporter, agonist luminescence; normalized to butyrate control; activation, % at 6.8 µM; 370,000 tested, 1.8% active;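 active = activation above a cutoff set at the mean of all screened compounds plus 3 SD, cut at about 10% in these data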
DAX1 conf: NR0B1 (human) inhibition, confirmation; AID 652134; inhibition, % at 6.8 µM; shares compounds with DAX1 inh-1; HEK293T StAR-promoter luciferase reporter, SF-1/DAX-1 repression; 2,400 tested, 87% active;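 active = inhibition above the average of every tested compound plus 3 SD, cut at about 3.8% in these data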;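 also: active compounds raise luminescence by relieving repression of the StAR reporter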
SF1 AF2mut Luc: counter-screen for DAX1 inhibitors: nonselective inhibitors with SF-1 AF2 mutant; shares compounds with DAX1 inh-1; HEK293 StAR-luciferase, luminescence; inhibition, % at 6.8 µM; 2,400 tested, 78% active; AID 652136;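 active = inhibition above the mean of all tested compounds plus 3 SD, cut at about 3% in these data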
Hits are given with their value; . = inactive; / = no result given.

SMILES	ssDAF12 agonist	DAX1 inh-1	NR1D1 modulator	DAX1 inh-2	hcDAF-12 act	hgDAF12 agonist	DAX1 conf	SF1 AF2mut Luc
Cc1nnc(NC(=O)c2nc(S(=O)(=O)Cc3ccccc3)ncc2Cl)s1	.	5.6	.	.	.	.	.	.
Cc1ccc(-c2cc(C(=O)NCCCN3CCOCC3)no2)cc1	.	.	.	.	.	.	/	/
COC(=O)[C@]12C[C@H](CC(=O)NCc3cccs3)C(=O)N(CCC3=CCCCC3)C1=C[C@H](C1CCCC1)O[C@@H]2C	.	.	.	/	.	.	/	/
Cc1ccc(S(=O)(=O)N2CCN(C(=O)Cn3cnc4c3c(=O)n(C)c(=O)n4C)CC2)cc1C	.	5.0	.	.	.	.	.	.
O=C(CNC(=O)c1ccccc1)OCc1nnc(-c2ccccc2)o1	.	.	.	.	.	.	/	/
COc1ccc(N=C(C)C2=C(O)c3ccccc3C2=O)cc1	.	5.0	.	.	.	11.6	19.2	5.9
CCOc1ccc(NS(=O)(=O)c2ccc(C(=O)NCC3(N4CCCCC4)CCCCC3)cc2)cc1	.	4.5	.	.	.	.	11.4	3.5
O=C(Nc1ccc([N+](=O)[O-])cc1Cl)c1cccc([N+](=O)[O-])c1	.	.	.	.	.	.	/	/
Cc1ccnc(NC(=O)CNC(=O)COc2ccccc2)c1	0.9	7.6	.	.	.	.	7.2	4.0
CCCCNC(=O)C1CCCN1C(=O)Nc1ccc(Cl)cc1 (stereo not given)	.	.	.	/	.	.	/	/
O=c1c2ccccc2n(Cc2ccno2)n1[C@@H](Cc1ccccc1)Cn1cc(C2CCCC2)nn1	.	.	.	/	.	.	/	/
Cc1ccc(NC(=O)N2CCCCCC2)cc1C	.	5.9	.	.	.	.	8.1	5.4
COCCn1c(C)cc(C(=O)COC(=O)c2ccc(Cl)c(S(N)(=O)=O)c2)c1C	.	5.5	.	.	.	.	8.7	.
Cc1ccc(NC(=O)c2ccc3snnc3c2)cc1C	.	6.5	.	.	.	.	9.4	.
C[C@@H]1ON(C)[C@H]2C[C@H]3c4[nH]c5c(-c6cc(Cl)cc(Cl)c6)cccc5c4CCN3C(=O)[C@@H]12	.	.	.	/	.	.	/	/
COCC(=O)N1CCC(C(=O)NCC2COc3ccccc3O2)CC1 (stereo not given)	.	.	.	/	.	.	/	/
COc1c(C=O)c2c(c(OC)c1OC)-c1ccc(OC)c(=O)cc1C(NC(C)=O)CC2 (stereo not given)	.	5.1	.	.	.	.	21.0	.
CC(C)N(C[C@@H]1CSCCS(=O)(=O)N1)C(C)C	.	.	.	/	.	.	/	/
Cc1[nH]c2ccccc2c1CC(=O)Nc1ccc(Nc2cccnc2)c(-c2ccc(Cl)c(Cl)c2)c1	.	.	.	/	.	.	/	/
COc1cc2nn(-c3ccccc3N)nc2cc1OC	.	4.7	.	.	.	10.9	6.7	4.8
COc1cc(C(C)=O)ccc1Oc1ncnc2c1cnn2-c1cccc(Cl)c1	.	.	.	.	.	.	/	/
CC1(C)CC(=O)C=C(C#CC2CC2)C1	.	.	.	/	.	.	/	/
O=C(NCC1(N2CCCCC2)CCCCC1)c1cccc(S(=O)(=O)Nc2ccc(F)cc2)c1	.	5.0	.	.	.	.	5.2	.
N#CCC(=O)N/N=C\c1cccc(OC/C=C/c2ccccc2)c1	.	12.8	.	.	.	10.9	14.4	6.9
C=CCn1c(C)cc(C(=O)COc2ncnc3sccc23)c1C	.	5.2	.	.	6.3	10.9	13.8	6.5
SMILES	ssDAF12 agonist	DAX1 inh-1	NR1D1 modulator	DAX1 inh-2	hcDAF-12 act	hgDAF12 agonist	DAX1 conf	SF1 AF2mut Luc
O=C(Nc1ccc(Cl)c(Cl)c1)c1ccncc1	.	.	.	.	.	.	/	/
Cc1ccc2c(c1)-c1nc3ccccc3cc1C2=NC1CCCCC1	1.6	4.8	.	.	12.6	18.9	4.0	.
O=C(Nc1ccccc1F)c1ccc(C(=O)c2ccccc2)cc1	.	4.7	.	.	.	11.7	7.0	4.4
Cc1ncoc1C(=O)Nc1ccc2c(c1)OCCO2	.	.	.	.	.	.	/	/
CCc1ccc(C(=O)NCC2(c3ccccc3)CCOCC2)o1	.	4.6	.	.	.	13.4	6.7	3.4
COC(=O)C1CN(Cc2ccc(OC)cc2)CCS(=O)(=O)N1Cc1ccc(Cl)cc1 (stereo not given)	.	.	.	/	.	.	/	/
COc1ccc(/C=N/Nc2nncc3ccccc23)cc1	1.9	6.4	.	.	10.6	16.7	13.5	.
COc1ccc(-c2cc3c(o2)CCCC3OCCN2CCOCC2)cc1 (stereo not given)	.	4.7	.	/	.	.	5.7	3.0
CCOC(=O)Cn1cc(CN2C(C(=O)OC)CN(Cc3ccccc3)CCS2(=O)=O)nn1 (stereo not given)	.	.	.	/	.	.	/	/
Clc1ccccc1N1CCN(C2=Nc3ccccc3Sc3ccccc32)CC1	.	.	.	/	.	.	/	/
CC(CCN1CCC(C(O)(c2ccccc2)c2ccccc2)CC1)Oc1cccc(Br)c1 (stereo not given)	.	.	.	/	.	.	/	/
COc1ccc(C(=O)N=c2sc3c(C)ccc(OC)c3n2C)cc1	.	4.8	.	.	.	12.9	.	.
CC1=C[C@@H]2[C@H]3C(=O)N(Cc4ccccc4)C(=O)[C@H]3[C@@H]1[C@@H]1O[C@@]3(C(=O)N(C)c4ccccc43)C3=C(CCCC3=O)N21	.	.	.	/	.	.	/	/
CN(C(=O)CSc1nc2ccccc2o1)C1CCCCC1	.	9.0	.	.	.	13.1	7.2	5.9
Cc1cc(NCCCN(C)C)n2c(nc3ccccc32)c1C#N	.	.	.	.	.	.	/	/
CC(C)[C@@H](C)/C=C/[C@@H](C)[C@H]1CC[C@@H]2[C@]1(C)CCC1[C@]23C=C[C@]2(C[C@@H](O)CC[C@]12C)N(c1cnccn1)O3 (stereo not given in full)	.	4.6	.	/	.	.	.	.
O=[N+]([O-])c1ccc(F)cc1OCc1nc(-c2cccs2)no1	1.1	6.9	.	.	6.1	12.0	8.7	4.8
Fc1ccc2nc(Nc3nc4c(F)cccc4s3)sc2c1	.	.	.	.	.	.	/	/
O=C(Nc1ccc(F)cc1F)c1ccc2ncsc2c1	.	4.9	.	.	.	.	.	.
CC(OC(=O)CC1CCCC1)C(=O)Nc1ccc(S(N)(=O)=O)cc1 (stereo not given)	.	4.9	.	.	.	.	.	.
